In PubChem BioAssay AID2240 (Broad Institute, 2010):
The whole screen tested about 37,000 compounds, of which about 100 (0.27%) were called active. Only a selection was taken, and actives are over-represented in it overall. A number with no mark means an inactive call. No stated cut-off is given here; in the data, active means inhibition above about 85%; inconclusive means no clear call, values can overlap the other calls; inactive means below about 68%.

Test: blocks MITF activity, primary screen, MITF inhibitor project, cell-based, luminescence (AID 2240);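 further: human melanocyte line stably carrying TRPM1 promoter luciferase reporter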
Settings: TRPM1 promoter luciferase, 24 h, stronger effect = higher value, concentration not given here
In the case of `c1ccc2c(c1)[I+]c1ccccc1-2`, the inhibition is reported as 90% (active).
`Cc1ncsc1CCCl` gave an inhibition of -1.18%.
For `COc1ccc(CNCc2nc3ccccc3c(=O)n2-c2ccc(F)cc2)cc1`, the inhibition was 8.31%.
For `CC=C1CN2C3CC1C1(C(=O)OC)C2CC2(c4ccccc4N(C)C32)C1O` (stereo not given), the inhibition was 4.01%.
For `C[C@H]1CCC/C=C/C2C[C@H](O)C[C@H]2[C@H](O)/C=C\C(=O)O1` (stereo not given in full), the inhibition was 108% (active).
In the case of `CCCCC/C=C\C/C=C\C/C=C\CCCCCCC(=O)NCCO`, the inhibition is reported as -1.85%.
With `CCCN(C/C=C/I)C1CCc2ccc(O)cc2C1` (stereo not given) the inhibition was -11.9%.
`CN(C)C(=O)Oc1cc(OC(=O)N(C)C)cc(C(O)CNC(C)(C)C)c1` (stereo not given) showed an inhibition of -14.7%.
In the case of `COc1ccccc1N1C(=O)NC(=O)C(CCc2ccncc2)(Cc2cccc3ccccc23)C1=O` (stereo not given), the inhibition is reported as 7.09%.
`c1cncc(CNCCc2c[nH]c3ccccc23)c1` showed an inhibition of 1.76%.
With `C[C@H]1O[C@@H](O[C@H]2CC[C@]3(CO)C4CC[C@]5(C)[C@@H](C6=CC(=O)OC6)CC[C@]5(O)[C@@H]4CC[C@H]3C2)[C@H](O)[C@H](O)[C@@H]1O[C@@H]1O[C@H](CO)[C@@H](O)[C@H](O)[C@H]1O` (stereo not given in full) the inhibition was 10.7%.
`COC1=CC23CCN(C)[C@H](Cc4cc(OC)c(OC)cc42)C3=CC1=O` showed an inhibition of 2.51%.
In the case of `CN[C@@H]1C[C@H]2O[C@@](C)([C@@H]1OC)n1c3ccccc3c3c4c(c5c6ccccc6n2c5c31)C(=O)NC4`, the inhibition is reported as 106% (active).
In the case of `COc1ccc2[nH]cc(CCNCc3ccc(Br)cc3)c2c1`, the inhibition is reported as -13.8%.
With `CC(C)c1c(CN(C)C(C)Cc2ccccc2)n(C)n(-c2ccccc2)c1=O` (stereo not given) the inhibition was 20.5%.
